According to PubChem BioAssay (NCATS):
Inconclusive results are not listed. Where a call stands in place of a potency, no number is given. Activity calls are given as the source filed them. Calls come from the whole dose curve; as a rule, active = well fitted activation curve with a large enough effect; inconclusive = small, poorly fitted or top-dose-only effect; inactive = flat fitted curve, though single readings scatter.

Assay: Primary redox qHTS assay for identification of artifact compounds. (AID 1845223)
Conditions: Amplex Red/HRP redox cycling with DTT, fluorescence; series mostly up to 53.8 µM
Summary of the method: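 Amplex Red (25 uM) and HRP (250 mU/mL) in HBSS, with compounds for 15 min, then 250 uM DTT for 30 min, room temperature, dark. Fluorescence 525/598 nm read; normalized to DMSO and 10 uM DA3003; Hill fit.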

| SMILES | Potency | redox activity (% of DA3003) |
| --- | --- | --- |
| CC(=O)c1c(C)cc(O[C@@H]2O[C@H](CO)[C@@H](O)[C@H](O)[C@H]2O)cc1O | inactive | – |
| CC(C)CC(=O)OC[C@H]1O[C@@](COC(=O)CC(C)C)(O[C@H]2O[C@H](CO)[C@@H](O)[C@H](O)[C@H]2OC(=O)CC(C)C)[C@@H](OC(=O)CC(C)C)[C@@H]1O | inactive | – |
| CC1=C2[C@@H]([C@H](C)CC[C@H]2/C=C(\C)C(=O)O)[C@H](O)C1 | inactive | – |
| CN(NC(=O)CC(=O)NN(C)C(=S)c1ccccc1)C(=S)c1ccccc1 | inactive | – |
| COC(=O)C1C(c2ccc(O)cc2)C(C(=O)OC)C1c1ccc(O)cc1 (stereo unspecified) | inactive | – |
| O=C(O[C@H]1[C@@H]2C=CO[C@@H](O[C@@H]3O[C@H](CO)[C@@H](O)[C@H](O)[C@H]3O)[C@@H]2[C@@]2(CO)O[C@@H]12)c1ccc(O)cc1 | inactive | – |
| COC1=Cc2c(nc3n(c2=O)C(C)C(=O)NC3(O)C(C)C)OC=C1 (stereo unspecified) | inactive | – |
| CNC(=O)COC(=O)NCCC1CCN(c2cccc(C)n2)CC1 | inactive | – |
| C=C1CCC2C(C)(C(=O)O)CC(O)CC2(C)C1CC/C(C)=C/C(=O)O (stereo unspecified) | inactive | – |
| O=C(O)C[C@H](O)C[C@H](O)/C=C/c1c(C2CC2)nc2ccccc2c1-c1ccc(F)cc1 | inactive | – |
| NC(=O)c1ccc(OCC2NC(=O)C3CCCN3C2=O)cc1 (stereo unspecified) | inactive | – |
| C[C@@H]1O[C@@H](O[C@H]2[C@H](O[C@H]3[C@H](O[C@H]4CC[C@@]5(CO)C(CC[C@]6(C)C5CC=C5C7CC(C)(C)C[C@@H](O)[C@]7(C)CC[C@]56C)C4(C)C)O[C@H](C(=O)O)[C@@H](O)[C@@H]3O)OC[C@@H](O)[C@@H]2O)[C@H](O)[C@H](O)[C@H]1O (stereo partly specified) | – | 0.809% [at 11.5 µM] (inactive) |
| C=CC1C(O[C@@H]2O[C@H](CO)[C@@H](O)[C@H](O)[C@H]2O)OC=C(C(=O)OC)C1Cc1nccc2c1[nH]c1ccccc12 (stereo partly specified) | inactive | – |
| CC(C)(OC1OC(CO)C(O)C(O)C1O)C1CCC(O)(CO)C2CC(O)C(C)(O)C2C1 (stereo unspecified) | inactive | – |
| COc1cc(/C=C/CO)ccc1O[C@@H]1O[C@H](CO)[C@@H](O)[C@H](O)[C@H]1O | inactive | – |
| C/C(=C/CO)CC[C@@H]1[C@@]2(C)CCC[C@](C)(C(=O)O)C2CC[C@@]1(C)O (stereo partly specified) | inactive | – |

| SMILES | Potency | redox activity (% of DA3003) |
| --- | --- | --- |
| CC1=C2C(=O)C=C(CO)[C@@H]2[C@H]2OC(=O)[C@H](C)[C@@H]2[C@@H](O)C1 | inactive | – |
| OC[C@H]1O[C@@H](Oc2cc(O)cc(/C=C/c3ccc(O)cc3)c2)[C@H](O)[C@@H](O)[C@@H]1O | inactive | – |
| C[C@]1(O)CC[C@@H]2C(C(=O)O)=CO[C@@H](O[C@@H]3O[C@H](COC(=O)c4ccc(O)cc4)[C@@H](O)[C@H](O)[C@H]3O)[C@@H]21 | inactive | – |
| CC(=O)O[C@H]1[C@H](C)[C@@H](O)[C@H]2[C@@H]1C=C(C(=O)O)[C@H]1C[C@@H]3[C@H]([C@H]21)[C@H]1C(=O)O[C@@H]2CC[C@@]3(C)O[C@]1(O)[C@@H]2C | inactive | – |
| CC1(C)C(=O)N2c3ccccc3[C@]3(CC(n4cnc5ccccc5c4=O)C(=O)O3)[C@H]2N1O (stereo partly specified) | inactive | – |
| OC[C@H]1O[C@@H](n2cnc3c2NC=NC[C@H]3O)C[C@@H]1O | inactive | – |
| CC(=O)NC(CCC(=O)O)C(=O)NCCc1ccc(O)cc1 (stereo unspecified) | inactive | – |
| C[C@]1(OC(=O)/C=C/c2ccccc2)C[C@H](O)[C@]2(O)C=CO[C@@H](O[C@@H]3O[C@H](CO)[C@@H](O)[C@H](O)[C@H]3O)C12 (stereo partly specified) | inactive | – |
| C=C1[C@@H]2[C@H]3OC(=O)C(=C)[C@@H]3CC[C@@](C)(O)[C@@H]2C[C@@H]1O[C@@H]1O[C@H](CO)[C@@H](O)[C@H](O)[C@H]1O | inactive | – |
| C=C1C2=CC(O)C(C)C1(C)CC/C(C)=C/CCC1(C)OC1C2=O (stereo unspecified) | inactive | – |
| C=C1CC[C@H]2[C@@H](/C=C(\C)C(=O)[C@@]3(OC(C)=O)C[C@H](C)[C@H](OC(C)=O)[C@@H]3[C@H]1OC(C)=O)C2(C)C | inactive | – |
| C=C1C(=O)OC2CC(C)=C(C(C)CCCO[C@@H]3O[C@H](CO)[C@@H](O)[C@H](O)[C@H]3O)C(O)C12 (stereo partly specified) | inactive | – |
| C[C@@H]1C[C@H](O[C@@H]2O[C@H](CO[C@@H]3OC[C@](O)(CO)[C@H]3O)[C@@H](O)[C@H](O)[C@H]2O)CC(C)(C)[C@H]1/C=C/[C@@H](C)O | inactive | – |
| COc1ccc2c(c1O)OC[C@H]1c3ccc(O)cc3O[C@@H]21 | inactive | – |
| O=c1c2ccccc2nc2n1CCC2O (stereo unspecified) | inactive | – |
